Data on 40 molecules can be found in PubChem BioAssay (NCATS).

Structures are written as SMILES. Results filed as inconclusive are left out. Activity calls are given as the source filed them. The call rests on the fitted dose curve; in most records, active means well fitted cell-killing curve with a large enough effect; inconclusive means small, poorly fitted or top-dose-only effect, or effect the other way; inactive means no such curve, though single readings can be large or run the other way.
On the % scale 0 is the no-effect control and ±100 the full control effect.

A short description of the assay: qHTS assay to identify small molecule inhibitors of chordoma cells - UCH-1 (AID 1259355). Further: nearly all actives have a fitted effect of over 55% in size. To be noted: UCH-1 chordoma viability, CellTiter-Glo, 48 h, combination, with auranofin plus four topoisomerase inhibitors; series mostly up to 46.1 µM; activity, negative = inhibition: at the top concentration. The text has this:
NIH Chemical Genomics Center [NCGC]
Chordoma is a rare and slow growing tumor that can occur anywhere along the spine, from the base of the skull to the tailbone. Current treatment options for chordoma is surgery and radiation therapy for those who are not candidates for surgery. But chordomas tend to return in the same location or surrounding areas of the original tumor after surgery and/or radiation. Chemotherapy can slow down the progression of the tumor. As chordoma is slow growing, the general cytotoxic agents that kill fast growing cells are ineffective, and some patients have been reported to respond to molecularly targeted drugs.
NCATS Pharmaceutical Collection (NPC) containing approximately 3000 clinically approved and investigational drugs were used to screen at 15 concentrations in a chordoma cell lines, UCH-1, to identify small molecule compounds that can inhibit chordoma cell growth.
NCGC Assay Protocol Summary:
Human chordoma cell line UCH-1 was dispensed at 800 per well in 4uL of culture medium into white solid bottom 1536-well plates (Corning Life Sciences, Corning, NY) using a Multidrop Combi (Thermo Scientific, Waltham, MA) dispenser. The assay plates were incubated at 37 C and 5% CO2 for an overnight, and then 23nL of compounds dissolved in DMSO and positive control were transferred using a Pintool station (Wako, San Diego, CA). Compound treatment was followed by the addition of 1uL of the combination compounds (1uM Auranofin, 500nM each of Camptothecin, Doxorubicin, Rubitecan, and Topotecan) and assay medium to each well of the assay plates using Flying Reagent Dispenser (FRD, Aurora Discovery, San Diego, CA). The assay plates were incubated at 37 C and 5% CO2 for 48hr. Then 5uL of CellTiter-Glo reagent (Promega Corporation, Madison, WI) was added to each well of the assay plates using FRD. After 30min incubation at room temperature, the luminescence signal was quantified using a ViewLux plate reader (PerkinElmer, Shelton, CT).
(Quantitative high-throughput screening tests each substance at several concentrations.)
Regarding `CCCCCCCCCCCCCCCCCC[N+](C)(C)CCC[Si](OC)(OC)OC`, the “activity, negative = inhibition” value was 9.36% (inactive). The figure for `c1ccc2cc(C3=NCCN3)ccc2c1` is 4.8% (inactive); for `CC(C)(C)NCC(O)CSc1nc(-c2ccc(C(N)=O)s2)cs1` (stereo not given) it is -5.52% (inactive). Consider `CC(=O)c1ccc2c(c1)N(CCCN1CCN(CCO)CC1)c1ccccc1S2`, for which the “activity, negative = inhibition” value was -18.7% (inactive). The figure for `CC12CCC(C1)C(C)(C)C2=O` (stereo not given) is -20.8% (inactive).

Take `[O]=[Bi][O]C(=O)[O][Bi]=[O]`: the “activity, negative = inhibition” value was -28.5% (inactive).

For the molecule `O=C1N=C2SCCN2C(=O)C1Cc1ccc(Cl)cc1` (stereo not given), the “activity, negative = inhibition” value was -8.79% (inactive). For `CN(C)C=Nc1c(I)cc(I)c(CCC(=O)O)c1I`, the “activity, negative = inhibition” value was 0.41% (inactive). The figure for `CC(C)(C)CC(C)(C)c1cc(Cc2cc(C(C)(C)CC(C)(C)C)cc(-n3nc4ccccc4n3)c2O)c(O)c(-n2nc3ccccc3n2)c1` is -2.17% (inactive).

Regarding `NC(=S)NS(=O)(=O)c1ccc(N)cc1`, the “activity, negative = inhibition” value was 0.42% (inactive). The figure for `C/C=C/C=C/C(=O)O` is -24% (inactive); for `CC(C)CCC[C@@H](C)[C@H]1CC(=O)C2=C3CC[C@H]4C[C@@H](O)CC[C@]4(C)[C@H]3CC[C@@]21C` it is -16.2% (inactive).

As for `C[Se]CC[C@H](N)C(=O)O`, the “activity, negative = inhibition” value was -4.1% (inactive). The figure for `O=P(O)(O)OC[C@H]1O[C@](O)(COP(=O)(O)O)[C@@H](O)[C@@H]1O` is -11.6% (inactive). The same measure for `O=C(O)CC/C=C\CC[C@@H]1[C@@H](N2CCCCC2)[C@@H](O)C[C@@H]1OCc1ccc(-c2ccccc2)cc1`: -6.58% (inactive); for `CCCCC/C=C\CCC(=O)N[C@H]1[C@H](Oc2c3cc4cc2Oc2ccc(cc2Cl)[C@@H](O[C@@H]2O[C@H](CO)[C@@H](O)[C@H](O)[C@H]2NC(C)=O)[C@@H]2NC(=O)[C@H](NC(=O)[C@@H]4NC(=O)[C@H]4NC(=O)[C@@H](Cc5ccc(c(Cl)c5)O3)NC(=O)[C@H](N)c3ccc(O)c(c3)Oc3cc(O)cc4c3)c3ccc(O)c(c3)-c3c(O[C@H]4O[C@H](CO)[C@@H](O)[C@H](O)[C@@H]4O)cc(O)cc3[C@@H](C(=O)O)NC2=O)O[C@H](CO)[C@@H](O)[C@@H]1O`: -6.81% [at 20.6 µM] (inactive); for `CO[C@H]1C[C@H](O[C@@H]2/C(C)=C/C[C@@H]3C[C@@H](C[C@]4(CC[C@H](C)[C@@H](C5CCCCC5)O4)O3)OC(=O)[C@@H]3C=C(C)/C(=N/O)[C@H]4OC/C(=C\C=C\[C@@H]2C)[C@]43O)O[C@@H](C)[C@@H]1O`: -22.6% (inactive). The same measure for `CCC(=O)OC(OP(=O)(CCCCc1ccccc1)CC(=O)N1C[C@H](C2CCCCC2)C[C@H]1C(=O)O)C(C)C` (stereo not given in full): -8.14% (inactive); for `O=C1c2ccccc2C(=O)C1c1ccc(Cl)cc1`: -7.64% (inactive). For the molecule `CN[C@@H]1[C@H](O[C@H]2[C@H](O[C@H]3[C@H](O)[C@@H](O)[C@H](N=C(N)N)[C@@H](O)[C@@H]3N=C(N)N)O[C@@H](C)[C@]2(O)CO)O[C@@H](CO)[C@H](O)[C@H]1O`, the “activity, negative = inhibition” value was 14.5% (inactive). For the molecule `CCCCCCCCCc1ccc(OCCOCCO)cc1`, the “activity, negative = inhibition” value was -28.9% (inactive). Consider `O=C(NNCNNC(=O)c1ccncc1)c1ccncc1`, for which the “activity, negative = inhibition” value was -0.934% (inactive). With `O=[N+]([O-])c1c(Cl)cccc1-c1c[nH]cc1Cl`, the “activity, negative = inhibition” value is -12.8% (inactive). In the case of `CC1CS(=O)(=O)CCN1/N=C/c1ccc([N+](=O)[O-])o1` (stereo not given), the “activity, negative = inhibition” value was -10.7% [at 20.6 µM] (inactive).

For the molecule `CO[C@H]1O[C@@H]2O[C@@]3(C)CC[C@H]4[C@H](C)CC[C@@H]([C@H]1C)[C@@]24OO3`, the “activity, negative = inhibition” value was 10.2% (inactive). In the case of `C=C1CC[C@H](O)CC1=C/C=C1\CCC[C@]2(C)[C@@H]([C@H](C)CC[C@@H](O)C(C)(C)O)CC[C@@H]12`, the “activity, negative = inhibition” value is -10.5% (inactive). The figure for `CO/N=C(\C(=O)N[C@@H]1C(=O)N2C(C(=O)O)=C(C[N+]3(C)CCCC3)CS[C@H]12)c1csc(N)n1` is -1.12% (inactive); for `OCCCNc1ccccc1` it is -0.609% (inactive). The figure for `COc1ccc2c(=O)c(C)c(-c3ccccc3)oc2c1CN(C)C` is -3.24% (inactive); for `CCCCCCOC(=O)c1cccnc1` it is 5.14% (inactive); for `Nc1ncnc2c1ncn2[C@H]1CC[C@@H](CO)O1` it is -5.37% (inactive).

Turning to `C=CCOc1ccc(CC(=O)O)cc1Cl`, the “activity, negative = inhibition” value was -5.08% (inactive). The figure for `CCN(CC)CCCC(C)Nc1cc(/C=C/c2ccccc2Cl)nc2cc(Cl)ccc12` (stereo not given) is 2.35% (inactive); for `C/C(=C\C(=O)OCCCCCCCCC(=O)O)C[C@@H]1OC[C@H](C[C@@H]2O[C@H]2[C@@H](C)[C@H](C)O)[C@@H](O)[C@H]1O` it is 0.0299% (inactive). The figure for `CN(C)CCCSc1ccccc1NC(=O)/C=C/c1ccccc1` is -13.5% (inactive); for `CN[C@@H]1[C@@H](O)[C@@H](O[C@@H]2[C@@H](O)[C@H](O[C@H]3O[C@H](CN)[C@@H](O)[C@H](O)[C@H]3O)[C@@H](N)C[C@H]2NC(=O)C(O)CN)OC[C@]1(C)O` (stereo not given in full) it is -28.1% (inactive); for `O=C(O)CCC/C=C\C[C@@H]1[C@@H](/C=C/[C@@H](O)COc2cccc(Cl)c2)[C@H](O)C[C@@H]1O` it is -8.15% (inactive). The figure for `CC1CC(O)CC(C)(C)C1` (stereo not given) is -18.1% (inactive); for `CC1CCCC(C)N1NC(=O)c1ccc(Cl)c(S(N)(=O)=O)c1` (stereo not given) it is -9.84% [at 20.6 µM] (inactive); for `OC[C@H]1O[C@@](CO)(O[C@H]2O[C@H](CO)[C@@H](O)[C@H](O)[C@H]2O)[C@@H](O)[C@@H]1O` it is 0.107% (inactive).
